Source: PubChem BioAssay (several laboratories)
A3A deaminase = human APOBEC3A DNA deaminase inhibition. P31941. 330,000 compounds, 0.41% hits. inhibition, % at 20 µM. AID 493011. recombinant A3A, FAM/TAMRA ssDNA deamination fluorescence;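 active = at least 40% inhibition at 20 µM here, with at most 30% in a related deaminase screen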
APOBEC3G inh = APOBEC3G (human) deaminase inhibition. recombinant A3G, ssDNA deamination FAM/TAMRA fluorescence. inhibition, % at 20 µM. 330,000 compounds, 0.28% hits;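 active = inhibition of at least 40% at 20 µM, with no more than 30% in the related APOBEC3A deaminase screen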
AHR activator = activates the human aryl hydrocarbon receptor. AHR-responsive luciferase reporter cells, luminescence. activation, % at 5 µM. 320,000 compounds, 2.5% hits. AID 2796; in the data active = activation above about 47%
NTR1 agonist = agonists of human neurotensin receptor NTR1. P30989. NTR1-U2OS beta-arrestin-GFP spot imaging, agonist mode. activation, % at 20 µM. 330,000 compounds, 0.17% hits;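 active = activation at or above 40% of the spot to cytoplasm intensity ratio, with at least 20 cells analyzed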
Of the large screens only hits and unclear results are named; the others gave an inactive call. In the library only some 3.2% were active in any assay of this set; here they are far more common.

O=C(Nc1ccc2c(c1)OCCO2)c1cncc(Br)c1	none
CC1=Nc2ccccc2/C1=C/c1nc(-c2ccc(C)s2)oc1O	none
CCN(CC)Cc1c(NC(=O)c2ccccc2)sc(C)c1C	AHR activator 65
O=c1oc2ccccc2c(Nc2ccc3ccccc3c2)c1[N+](=O)[O-]	AHR activator 65
CCC1CCCCN1C(=O)COc1ccc2c(c1)OCO2 (stereo not drawn)	AHR activator 48
COCCN(C(=O)COC(=O)/C=C/c1ccc2c(c1)OCO2)c1c(N)n(Cc2ccccc2)c(=O)[nH]c1=O	none
CCOc1ccc(NC(=O)Nc2cc(C(=O)O)ccc2N2CC3CC(C2)c2cccc(=O)n2C3)cc1 (stereo not drawn)	none
COc1cc(NC(=O)c2cc(C)no2)c(OC)cc1Cl	none
CSc1ncccc1C(=O)Nc1nnc(C2CC2)s1	AHR activator 61
Cc1ccccc1CCNC(=O)C1CCCN(c2cnccn2)C1 (stereo not drawn)	AHR activator 48
c1ccc([C@H]2CN3C(=N2)Sc2ccccc23)cc1	AHR activator 72
O=C(NNC1=Nc2ccccc2SC1)c1ccc(F)cc1	AHR activator 74
CCn1ncc(Br)c1C(=O)Nc1ccccc1OC	AHR activator 49
CC(=O)NCCn1c(SCC(=O)NC2CCCCC2)nc2ccccc2c1=O	none
COC(=O)c1cccc(-n2sc3ccccc3c2=O)c1	APOBEC3G inh 78
Oc1[nH]c2ccc(Br)cc2c1N=Nc1ccc(F)cc1	AHR activator 62
Clc1ccccc1-c1nc(-c2ccccc2)n[nH]1	AHR activator 66
COc1ccc(NC(=O)CSc2nc3c(cc2C#N)CN(C)CC3)cc1	none
CN1C(=O)/C(=C/c2ccccc2OCc2ccc(C(=O)O)cc2)NC1=S	none
C=CCc1ccccc1OCCSc1nc2ccc([N+](=O)[O-])cc2s1	AHR activator 56
O=C(Nc1ccc(N2CCCCC2)cc1)c1ccc2ccccc2n1	AHR activator 63
Cc1ccc2c(CSc3nncn3C)cc(=O)oc2c1C	none
Cc1ccnc(NC(=O)c2sc3ccccc3c2Cl)c1	none
Cn1cc(/C=N/NC(N)=S)c2ccccc21	none
COc1ccc(Cl)cc1NC(=O)Nc1cc(C)on1	AHR activator 55
Cc1ccc(S(=O)(=O)N2CCN(C(=O)COC(=O)c3cnc(C)cn3)CC2)c(C)c1	none
Cc1cccc(-c2cc(C(=O)NCc3ccccn3)c3ccccc3n2)c1	none
COc1ccc(N(CCCN2C(=O)c3cccc4cccc(c34)C2=O)C(=O)c2cccnc2)cc1	AHR activator 75
CC1=NN(c2nc(-c3ccc(C)cc3)cs2)C(=O)C1N=Nc1cccc(O)c1 (stereo not drawn)	none
C[C@H](CO)N1C[C@H](C)[C@@H](CN(C)S(=O)(=O)c2ccccc2)Oc2ccc(NC(=O)CCN3CCOCC3)cc2C1=O	none
COc1ccc(C(=O)NC(=S)Nc2cccnc2)cc1[N+](=O)[O-]	AHR activator 59
CCOc1ccccc1NC(=O)c1c(Br)cnn1C	AHR activator 59
CCOCCc1nnc(NC(=O)c2cc(OC)c(OC)cc2[N+](=O)[O-])s1	none
COc1ccccc1C(=O)Nc1cccc2cccnc12	AHR activator 78
COc1ccc(CCNC(=O)CCN2C(=O)COc3ccccc32)cc1OC	AHR activator 85
Cc1ccc(S(=O)(=O)CC(=O)Nc2cccc(C)n2)cc1	none
Cc1noc(C(=O)Nc2cc(Cl)ccc2O)c1Cl	AHR activator 56
Oc1ccccc1-c1nnc(-c2ccc(C(F)(F)F)cc2)o1	AHR activator 52
O=C(c1ccc(F)cc1)C1CCN(C(=S)NCC2CCCO2)CC1 (stereo not drawn)	none
O=S(=O)(c1cccc(Br)c1)N1CCN(C(=S)NCC2CCCO2)CC1 (stereo not drawn)	none
O=C(CCS(=O)(=O)c1ccc(Br)cc1)NCCc1ccccc1	none
O=C(CN1C(=O)c2ccccc2S1(=O)=O)Nc1cc(S(=O)(=O)N2CCCCC2)ccc1Cl	none (no result: AHR activator)
Cc1ccc(NC(=O)Cc2ccc3c(c2)OCCO3)cc1S(=O)(=O)N1CCCCC1	none
Nc1c(C(=O)Nc2nc3ccccc3s2)sc2nc(-c3cccs3)ccc12	none
CNc1nc(N)c([N+](=O)[O-])c(Nc2cccc(F)c2)n1	none
Cc1ccc(S(=O)(=O)N[C@H](C(=O)NCC2CCC(C(=O)O)CC2)C(C)C)cc1 (stereo partly drawn)	none (no result: AHR activator)
O=C(Nc1nc2ccccc2s1)c1cc(-c2ccco2)nc2ccccc12	AHR activator 56
CCCOc1ccc(CNC(=S)Nc2ccccc2)cc1Cl	AHR activator 76
O=C(NCc1ccccn1)c1cc(-c2ccc(-c3ccccc3)cc2)nc2ccccc12	AHR activator 66
CCC(C)NC(=O)CN(C1CCCCC1)S(=O)(=O)c1ccc(F)cc1 (stereo not drawn)	none
COc1ccccc1C(=O)Nc1sc2c(c1C(N)=O)CCCC2	AHR activator 55
Cc1cc(C)c2c(N)c3cccc(C)c3nc2n1	AHR activator 69 (no result: A3A deaminase, APOBEC3G inh, NTR1 agonist)
CCOC(=O)CSc1nc(-c2ccccc2)nc2c1oc1ccccc12	AHR activator 48
COc1ccc(NC(=O)c2c[nH]c(=O)n(-c3ccc(C)c(C)c3)c2=O)cc1OC	none
COc1ccc2[nH]c(=S)[nH]c2c1	none
CCOc1ccc(NC(=S)NCCCN2CCN(c3ccc(OC)cc3)CC2)cc1	none
C=CCSc1nncn1/N=C/c1ccc(OC)cc1	AHR activator 58
CCNC(=S)N/N=C(\C)c1cccc([N+](=O)[O-])c1	none
CCCCOc1ccc(C(=O)N=c2sccn2C)cc1OC	none
N#Cc1cn(CCOc2ccccc2F)c2ccccc12	AHR activator 49
COc1ccc(-n2ncc3c2CC(C)(C)CC3NC(=O)c2cn[nH]c2)cc1 (stereo not drawn)	none (no result: AHR activator)
CCOC(=O)c1c(Nc2ccccc2OCCOC)n[nH]c1C	AHR activator 48
COc1ccc(Cl)c2c1[nH]c1nc(SCc3ccccn3)nnc12	AHR activator 59
O=C(c1cnn(C(=O)CN2CCCC2=O)c1)c1ccccc1O	none
Cc1cc2nc(-c3cccnc3SCC(=O)NC3CC3)[nH]c2cc1C	AHR activator 55
NC(=O)c1c(/N=C/c2cccs2)sc2c1CCCC2	AHR activator 70
CCc1nnc(NC(=O)C2CCCN2C(=O)Nc2ccc(Cl)cc2)s1 (stereo not drawn)	none
C=C1c2ccccc2S(=O)(=O)N(Cc2ccccc2)C1COCc1ccccc1 (stereo not drawn)	none
Oc1ccccc1-c1cc(-c2cccc(F)c2)n[nH]1	AHR activator 72.3
COc1ccc(-c2cn3ccccc3n2)cc1OC	AHR activator 61.1
CCOc1ccccc1NC(=O)CSc1c(C)n[nH]c1C	none
COc1ccccc1C(=O)N1CCN(C(=O)c2oc3ccc(C)cc3c2C)CC1	none
COCCNS(=O)(=O)c1cc2[nH]c3c(c2cc1C)C(=O)CC(C)(C)C3	none
Nc1nc(NCc2ccc(Cl)cc2)nc(NCCO)c1[N+](=O)[O-]	none
COc1cc(OC)cc(C(=O)N(CCCN2C(=O)c3cccc4cccc(c34)C2=O)c2cccc(OC)c2)c1	AHR activator 103
COc1cccc(CN2CCNC(=O)C2CC(=O)N(C)CCC2CCOCC2)c1OC (stereo not drawn)	none
CCc1nnc(N2C(=O)c3cccc4cccc(c34)C2=O)s1	AHR activator 76
